Laboratory results from the supplement of paper PMC5734697.

These compounds were tested on Caenorhabditis elegans (assay: growth (movement index) relative to DMSO control, secondary screen (log2 fold change); higher = more growth (less anthelmintic activity)). Conditions: 10 µM, 5 days, 20 °C, stage: L1 start.
Method: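 C. elegans growth assay: synchronised L1 larvae (~20 per well) in S-complete medium with HB101 E. coli were grown in 96-well plates with Pathogen Box compound at 10 µM (1% DMSO) for 5 days at 20 °C. Motility/growth was quantified by whole-plate movie imaging (INVAPP/Paragon movement index). The score is the log2 fold change of the median movement of 5 replicate wells (on different plates) relative to DMSO-only wells. The secondary screen retested the top 20 hits with the same library material (n = 5, 10 µM).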

SMILES	growth (log2)
CC1(C)OB(O)c2ccc(C3=NOC(c4cc(Cl)c(F)c(Cl)c4)(C(F)(F)F)C3)cc21 (configuration not stated)	-0.316
CCc1nn(C)c(C(=O)NCc2ccc(Oc3ccc(C)cc3)cc2)c1Cl	-10.6
